From PubChem BioAssay (Tox21)
Where “and” joins values, the source holds several entries; their conditions need not be identical. Equal entries are not always repeated. Inconclusive results are not listed. Some structures have more than one record in an assay (separate samples or runs), and their calls can disagree. Calls of active or inactive are those of the source. Calls follow the shape of the dose curve; as a rule, active = well fitted curve in the direction sought with a large enough effect in the repeat runs; inconclusive = weak or mixed curves; inactive = no such curve, though single readings can be large; an effect the other way counts as inactive or inconclusive.

Assay: qHTS assay for identifying genotoxic compounds that show differential cytotoxicity against isogenic chicken DT40 cell lines with known DNA damage response pathways - Rev3 mutant cell line (AID 743014); also: nearly all actives have a fitted effect of over 55% in size
Conditions: chicken DT40 Rev3-/- viability, CellTiter-Glo, 40 h; series mostly up to 68.4 µM; activity, negative = cytotoxicity: at the top concentration
% is scaled to controls: 0 for no effect and ±100 for the full control effect; potency is read from the fitted curve at half-maximal effect.

SMILES	activity, negative = cytotoxicity	Potency
O=C(/C=C/c1ccc(O)c(O)c1)O[C@@H](C(=O)O)[C@@H](OC(=O)/C=C/c1ccc(O)c(O)c1)C(=O)O	1.35% (inactive)	
CC(CO)Oc1ccccc1 (configuration not stated)	-11.3% [at 95 µM] (inactive)	
NC(=S)NC(N)=S		61.1 µM (active)
O=C1C(c2[nH]c3ccc(S(=O)(=O)O)cc3c2O)=Nc2ccc(S(=O)(=O)O)cc21		inactive
Cc1c(C)c2c(c(C)c1O)CC[C@@](C)(CCC[C@H](C)CCC[C@H](C)CCCC(C)C)O2		inactive
O=C(O)c1cccc(C(F)(F)F)c1	-38.1% (inactive)	
Cc1ccc(C)cc1	-1.16% (inactive)	
CCCC1CCC(=O)CC1	6.88% (inactive)	
C=C(C)c1cccc(C(=C)C)c1	-7.3% (inactive)	
O=C(O)CCN(C1(C(=O)NO)CCCC1)S(=O)(=O)c1ccc(Oc2ccc(F)cc2)cc1	-19.4% (inactive)	
CCCC(=O)OC(C)(C)Cc1ccccc1	-8.5% (inactive)	
CC(C)CCOC(=O)/C=C/c1ccccc1	-6.27% [at 95 µM] (inactive)	
CCCCCc1ccc(Cl)cc1	-0.394% (inactive)	
OCC(F)(F)F	2.4% [at 95 µM] (inactive)	
CCCCC(CC)CN1CN(CC(CC)CCCC)CC(C)(N)C1 (configuration not stated)		12.7 µM (active)
COc1cc(/C=C/c2ccccc2)oc(=O)c1	1.61% [at 95 µM] (inactive)	
CC(=O)c1ccc(C(C)=O)cc1	5.2% [at 95 µM] (inactive)	
CCOC(=O)Cn1cccc1-c1nc(-c2ccc(OC)cc2)c(-c2ccc(OC)cc2)s1	1% (inactive)	

SMILES	activity, negative = cytotoxicity	Potency
O=C(Oc1ccccc1)Oc1ccccc1	-19.6% (inactive)	
O=C(/C=C/c1ccccc1)OC/C=C/c1ccccc1		15.4 µM (active)
O=C(O)O	-2.82% [at 8.53 µM] (inactive)	
O=[N+]([O-])c1ccc(F)c(Cl)c1	7.38% (inactive)	
FC(F)(F)c1cccc(Cl)c1	-0.711% (inactive)	
Cc1cc(-c2ccc(N=Nc3cc(S(=O)(=O)O)c4ccccc4c3N)c(C)c2)ccc1N=Nc1cc(S(=O)(=O)O)c2ccccc2c1N		0.388 µM (active)
Cc1ccc(C(C)C)cc2c(C)ccc1-2	8.2% (inactive)	
O=C1OC2(c3ccc(O)cc3Oc3cc(O)ccc32)c2ccc(N=C=S)cc21	1.12% [at 95 µM] (inactive)	
CCCCCCCCCCOC(=O)c1ccccc1C(=O)OCCCCCCCC	-0.941% (inactive)	
CCOC(=O)c1ccc(C2CCC(NC[C@H](O)COc3ccc(O)c(NS(C)(=O)=O)c3)CC2)cc1 (some centres not stated)		0.1 µM (active)
c1ccsc1	-5.59% (inactive)	
c1cnccn1	1.92% [at 95 µM] (inactive)	
OC[C@H]1O[C@H](O[C@H]2O[C@H](CO)[C@@H](O)[C@H](O)[C@H]2O)[C@H](O)[C@@H](O)[C@@H]1O	2.12% [at 95 µM] (inactive)	
C#CC1(O)CC[C@H]2[C@@H]3CCC4=CCCC[C@@H]4[C@H]3CC[C@@]21C (some centres not stated)		11.4 µM (active) and 7.7 µM (active)
CCCCCCCCCCCCCC[N+](C)(C)Cc1ccccc1		750 nM (active) and 493 nM (active)
OCCN1CCN(CCCN2c3ccccc3Sc3ccc(C(F)(F)F)cc32)CC1		1.68 µM (active)
CC1(C)CC(O)CC(C)(C)N1	5.56% [at 95 µM] (inactive)	
CCc1cccc(CC)c1NC(=O)CN(CC(=O)O)CC(=O)O	0.0704% [at 31.4 µM] (inactive)	

Assay: qHTS assay for identifying genotoxic compounds that show differential cytotoxicity against isogenic chicken DT40 cell lines with known DNA damage response pathways - Rad54/Ku70 mutant cell line (AID 743015); also: nearly all actives have a fitted effect of over 60% in size
Conditions: DT40 Rad54/Ku70 mutant viability, CellTiter-Glo, 40 h; series mostly up to 66.8 µM; activity change, negative = cytotoxicity: at the top concentration

SMILES	activity change, negative = cytotoxicity	Potency
O=C(/C=C/c1ccc(O)c(O)c1)O[C@@H](C(=O)O)[C@@H](OC(=O)/C=C/c1ccc(O)c(O)c1)C(=O)O	9.73% (inactive)	
CC(CO)Oc1ccccc1 (configuration not stated)	2.98% [at 95.1 µM] (inactive)	
NC(=S)NC(N)=S		68.6 µM (active)
O=C1C(c2[nH]c3ccc(S(=O)(=O)O)cc3c2O)=Nc2ccc(S(=O)(=O)O)cc21		inactive and 30.6 µM (active)
Cc1c(C)c2c(c(C)c1O)CC[C@@](C)(CCC[C@H](C)CCC[C@H](C)CCCC(C)C)O2		inactive
O=C(O)c1cccc(C(F)(F)F)c1	-2.23% (inactive)	
Cc1ccc(C)cc1	5.18% (inactive)	
CCCC1CCC(=O)CC1	-17% (inactive)	
C=C(C)c1cccc(C(=C)C)c1	6.09% (inactive)	
O=C(O)CCN(C1(C(=O)NO)CCCC1)S(=O)(=O)c1ccc(Oc2ccc(F)cc2)cc1	-7.75% (inactive)	
CCCC(=O)OC(C)(C)Cc1ccccc1	-1.17% (inactive)	
CC(C)CCOC(=O)/C=C/c1ccccc1	-2.02% [at 95.1 µM] (inactive)	
CCCCCc1ccc(Cl)cc1	-3.48% (inactive)	
OCC(F)(F)F	9.36% [at 95.1 µM] (inactive)	
CCCCC(CC)CN1CN(CC(CC)CCCC)CC(C)(N)C1 (configuration not stated)		8.04 µM (active)
COc1cc(/C=C/c2ccccc2)oc(=O)c1	6.76% [at 95.1 µM] (inactive)	
CC(=O)c1ccc(C(C)=O)cc1	2.93% [at 95.1 µM] (inactive)	
CCOC(=O)Cn1cccc1-c1nc(-c2ccc(OC)cc2)c(-c2ccc(OC)cc2)s1	-0.163% (inactive)	

SMILES	activity change, negative = cytotoxicity	Potency
O=C(Oc1ccccc1)Oc1ccccc1	-2.4% (inactive)	
O=C(/C=C/c1ccccc1)OC/C=C/c1ccccc1		13.7 µM (active)
O=C(O)O	-2.06% [at 8.55 µM] (inactive)	
O=[N+]([O-])c1ccc(F)c(Cl)c1	-0.334% (inactive)	
FC(F)(F)c1cccc(Cl)c1	1.43% (inactive)	
Cc1cc(-c2ccc(N=Nc3cc(S(=O)(=O)O)c4ccccc4c3N)c(C)c2)ccc1N=Nc1cc(S(=O)(=O)O)c2ccccc2c1N		0.346 µM (active)
Cc1ccc(C(C)C)cc2c(C)ccc1-2	0.231% (inactive)	
O=C1OC2(c3ccc(O)cc3Oc3cc(O)ccc32)c2ccc(N=C=S)cc21	-0.723% [at 95.1 µM] (inactive)	
CCCCCCCCCCOC(=O)c1ccccc1C(=O)OCCCCCCCC	1.25% (inactive)	
CCOC(=O)c1ccc(C2CCC(NC[C@H](O)COc3ccc(O)c(NS(C)(=O)=O)c3)CC2)cc1 (some centres not stated)		0.113 µM (active)
c1ccsc1	-1.63% (inactive)	
c1cnccn1	6.34% [at 95.1 µM] (inactive)	
OC[C@H]1O[C@H](O[C@H]2O[C@H](CO)[C@@H](O)[C@H](O)[C@H]2O)[C@H](O)[C@@H](O)[C@@H]1O	2.19% [at 95.1 µM] (inactive)	
C#CC1(O)CC[C@H]2[C@@H]3CCC4=CCCC[C@@H]4[C@H]3CC[C@@]21C (some centres not stated)		11.4 µM (active) and 15.4 µM (active)
CCCCCCCCCCCCCC[N+](C)(C)Cc1ccccc1		750 nM (active) and 493 nM (active)
OCCN1CCN(CCCN2c3ccccc3Sc3ccc(C(F)(F)F)cc32)CC1		4.22 µM (active)
CC1(C)CC(O)CC(C)(C)N1	3.64% [at 95.1 µM] (inactive)	
CCc1cccc(CC)c1NC(=O)CN(CC(=O)O)CC(=O)O	-3.91% [at 30.7 µM] (inactive)	
